# According to PubChem BioAssay (NCATS):
# Inconclusive results are not listed. Active and inactive are the calls of the source. Calls follow the shape of the dose curve; as a rule, active = well fitted cell-killing curve with a large enough effect; inconclusive = small, poorly fitted or top-dose-only effect; inactive = flat fitted curve, though single readings scatter.
# Assay: Cell Viability - LYMP2-021 (AID 974);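 also: compound exposure lasts 24 hours at 37 °C; nearly all actives have a fitted effect of over 55% in size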
# Details: LYMP2-021 lymphoblastoid cells viability; series mostly up to 92.2 µM; activity change, negative = cytotoxicity: at the top concentration
# Description: NIH Chemical Genomics Center [NCGC]
# NIH Molecular Libraries Screening Centers Network [MLSCN]
# National Institutes of Environmental Health Sciences [NIEHS]
# National Toxicology Program [NTP]
# We have developed a 1536-well cell-based assay for quantitative high throughput screening (qHTS) against a number of cell lines to determine in vitro cytotoxicity of small molecules. This particular assay uses a human lymphoblastoid cell line (LYMP2-021) purchased from Coriell Institute for Medical Research.
# NCGC Assay Protocol Summary:
# The CellTiter-Glo luminescent cell viability assay (Promega) is a homogeneous method to measure the number of viable cells in culture. The end point readout of this assay is based on quantitation of intracellular ATP, an indicator of metabolic activity, using the luciferase reaction. Luciferase catalyzes the oxidation of beetle Luciferin to oxyluciferin and light in the presence of ATP. The luminescent signal is proportional to amount of ATP present.
# Using the CellTiter-Glo luminescent cell viability assay, the amount of cellular ATP was measured in the lymphoblastoid cell line with complete culture medium following compound treatment for 24 hours. The assay was performed in opaque white Kalypsys 1536-well plates. In the screen, tetraoctylammonium bromide was used as positive control. Library compounds were measured for their ability to cause acute toxicity in the cell line, as reflected by a decrease in intracellular ATP levels, in a concentration-dependent manner. […] AC50 values were determined from concentration-response data modeled with the standard Hill equation.
# qHTS protocol for CellTiter Glo lymphoblastoid cellular assay
# [Step] [Parameter] [Value] [Description]
# 1. Reagent; 5 uL; 2500 lymphoblastoid cells/well
# 2. Time; 5 hr; 37 C incubation
# 4. Controls; 23 nL; Tetraoctylammonium bromide 6.4pM to 92 uM
# 5. Time; 24 hr; 37 C incubation
# 6. Reagent; 5 uL; CellTiter Glo reagent
# 7. Time; 30 min; Room Temperature
# 8. Detection; Luminescence; Viewlux plate reader
# Keywords: cell viability, cytotoxicity, lymphoblastoid cell line, luminescence, NTPHTS, NTPHTS_NCGC, NIEHS, DSSTox, MLSMR, MLSCN, NIH Roadmap, qHTS, NCGC
# % is scaled to controls: 0 for no effect and ±100 for the full control effect; potency is read from the fitted curve at half-maximal effect.
Compound,"activity change, negative = cytotoxicity",Potency
CC(=O)NNc1ccccc1,-0.941% (inactive),–
c1ccc(NNc2ccccc2)cc1,-4.22% (inactive),–
Nc1ccc(Cc2ccc(N)c(Cl)c2)cc1Cl,-1.4% (inactive),–
CC(C)(C)OOC(=O)c1ccccc1,-0.519% (inactive),–
O=C(O)C(Br)CBr (stereo not given),-27.4% (inactive),–
[O-][Cl+]O,1.61% (inactive),–
CCOC(=O)CC(SP(=O)(OC)OC)C(=O)OCC (stereo not given),-5.74% (inactive),–
COC(C)(C)C,-8.28% (inactive),–
CCCCCc1cc(O)cc(O)c1,3.09% (inactive),–
OCC(Cl)CCl (stereo not given),1.61% (inactive),–
Clc1cccc(Cl)c1Cl,-0.819% (inactive),–
C=CC(=O)OCCN(C)C,-3.69% (inactive),–
C=CC(=O)OCC(CC)CCCC (stereo not given),0.903% (inactive),–
COc1c(C(C)(C)C)cc([N+](=O)[O-])c(C)c1[N+](=O)[O-],-0.22% (inactive),–
CNC(=O)O/N=C/C(C)(C)S(C)=O (stereo not given),2.83% (inactive),–
NNC(N)=S,-0.0178% (inactive),–
O=C(Cl)OCc1ccccc1,-1.22% (inactive),–
C=COC(C)=O,-8.16% (inactive),–
CN1CSC(=S)N(C)C1,–,39.8 µM (active)
COC(=O)Nc1cccc(OC(=O)Nc2cccc(C)c2)c1,-4.28% (inactive),–

Compound,"activity change, negative = cytotoxicity",Potency
CCSC(=O)N1CCCCCC1,6.51% (inactive),–
C=CC=O,-5.73% (inactive),–
CCCCOC(C)=O,2.56% (inactive),–
c1ccoc1,0.88% (inactive),–
C[N+](=O)[O-],-2.2% (inactive),–
CCNCC,-2.27% (inactive),–
S=c1[nH]c2ccccc2[nH]1,-2.77% (inactive),–
CCCC[N+](=O)[O-],-14.1% (inactive),–
O=c1ccc(=O)[nH][nH]1,-4.16% (inactive),–
Nc1ccc([N+](=O)[O-])cc1N,-20.8% (inactive),–
Cc1cnc[nH]1,-1.82% (inactive),–
CN(C)C(=O)Cl,-2.1% (inactive),–
CCCCC(CC)COC(=O)c1ccc(C(=O)OCC(CC)CCCC)c(C(=O)OCC(CC)CCCC)c1 (stereo not given),-12.6% (inactive),–
ClCCBr,-2.09% (inactive),–
ClCCOCCCl,3.96% (inactive),–
O=C(Cc1ccccc1)OCc1ccccc1,-0.223% (inactive),–
Cc1ccc(N)cc1Cl,-5.9% (inactive),–
C=CCc1cc(OC)c2c(c1)OCO2,3.75% (inactive),–
CC12CC1(C)C(=O)N(c1cc(Cl)cc(Cl)c1)C2=O (stereo not given),-8.22% (inactive),–
CC(C)CC(C)N (stereo not given),1.15% (inactive),–
